Several values for one entry are separate records, joined by “and”; a condition that tells them apart may be missing. Identical values can stand only once. The panel holds about 79,000 compounds, 15% with a hit somewhere; the sample as a whole holds those more often. A number with no mark means an inactive call. Activity calls are given as the source filed them. Cut-off read from the data, not from the text of the source: active = growth inhibition above about 70%; inactive = the rest.
Experiments:
[1] = NCI Yeast Anticancer Drug Screen. Data for the rad50 strain (AID 155);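 note: 0% = growth of vehicle-only cultures of the same strain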; settings: S. cerevisiae rad50 strain growth inhibition; at 50.0 µM; active compounds read high
Method in brief: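 Genetically altered yeast (DNA repair pathway); compound treatment; growth inhibition vs vehicle ctrl.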

[2] = NCI Yeast Anticancer Drug Screen. Data for the mec2-1 strain (AID 157); settings: S. cerevisiae mec2-1 strain, at 50.0 µM, active compounds read high
Method in brief: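 Test agents were screened against the mec2-1 yeast strain, with defined DNA repair or cell cycle alteration. Growth was scored as inhibition against vehicle-only controls.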

[3] = NCI Yeast Anticancer Drug Screen. Data for the sgs1 mgt1 strain (AID 161);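 note: 0% = growth of cultures given vehicle only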; settings: S. cerevisiae sgs1 mgt1 strain, at 50.0 µM, active compounds read high
Method in brief: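 Mutant yeast exposed to compound; growth scored against vehicle-only wells.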

[4] = NCI Yeast Anticancer Drug Screen. Data for the cln2 rad14 strain (AID 165);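 note: 0% = growth equal to vehicle treated cultures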; settings: S. cerevisiae cln2 rad14 strain, at 50.0 µM, active compounds read high
Method in brief: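 Growth of compound-exposed yeast (cln2 rad14 genotype) measured and expressed as inhibition relative to vehicle.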

[5] = NCI Yeast Anticancer Drug Screen. Data for the bub3 strain (AID 167); settings: S. cerevisiae bub3 mutant strain, at 50.0 µM, active compounds read high
Method in brief: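 Yeast carrying a defined mutation is treated with each compound, and growth is compared with that of vehicle-exposed cells to give inhibition.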

[6] = NCI Yeast Anticancer Drug Screen. Data for the mlh1 rad18 strain (AID 175); settings: S. cerevisiae mlh1 rad18 strain growth inhibition; at 50.0 µM; active compounds read high
Method in brief: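 In this whole-cell yeast screen, a strain with altered DNA damage repair is challenged with compound, and its growth is measured against matched vehicle-treated controls.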

| Structure (SMILES) | growth inhibition [1] | growth inhibition [2] | growth inhibition [3] | growth inhibition [4] | growth inhibition [5] | growth inhibition [6] |
| --- | --- | --- | --- | --- | --- | --- |
| N/N=C(\N)c1nn[nH]n1 | -9.55% | -12.4% | -12.7% | -6.05% | 12.9% | -11.9% |
| OCC(O)C(O)CO (stereo not given) | 6.7% and 6.95% | -0.55% and 8.95% | 3.55% and 0.4% | -61.8% and 20.8% | 12.1% and 24.6% | -1.05% and 0.1% |
| O=C1NC(=O)C(=C2C(=O)COC2=O)C(=O)N1 | -4.4% | -16.6% | -13.8% | -1.7% | -2.8% | -19.5% |
| NC(=S)c1cc(N(CCCl)CCCl)c([N+](=O)[O-])cc1[N+](=O)[O-] | 22.4% | -0.25% | 8.85% | 8.85% | -11.6% | -22.5% |
| CCOC(CP(=O)(OCC)OCC)OCC | -13.2% and 8.45% | -26.2% and -14.3% | -16.2% and 4.65% | 16.2% and 15.7% | 3.65% and 6.5% | -25.4% and 14.4% |
| O=C(O)C(O)(c1ccccc1)C1CCCCC1 (stereo not given) | 1% and 8.5% | -19.5% and 5.45% | -2.1% and -8.8% | 18.6% and -7.65% | -30.9% and 0.6% | -1.6% and -2.85% |
| CC(=O)Nc1ccc(C(=O)O)cc1 (tested in a mixture with another compound) | -25.9% | -43.6% | -17.4% | 3.65% | -46.2% | -7.75% |
| O=C1CCN2CCCC1C2 (stereo not given) | -18.9% | -21.3% | -18.8% | -4.15% | -16.6% | -43.8% |
| CCCCN(CCCC)CC(O)c1ccc(Br)cc1 (stereo not given) | 33.5% | 15.4% | 54% | 16.7% | 28.9% | 44.1% |
| CCOC(=O)C1Cc2ccc(OC)cc2C2=CC(=O)CCC21 (stereo not given) | -13.4% | -16.9% | -9.4% | 1.65% | 5.4% | -1.15% |
| COC1C(=[N+]=[N-])C(=O)NC(=O)N1C (stereo not given) | 21% | -3.4% | 34.9% | -7.65% | 20.3% | 20.5% |
| NCCC1CCc2[nH]c3ccccc3c2C1 (stereo not given) | -7.3% | -6.1% | -0.5% | -52.4% | -15.3% | -8.15% |
| O=C(NCCN1CCOCC1)C1(O)N=C(c2ccccc2)c2ccsc2-n2cccc21 (stereo not given) | 51.3% | 30.3% | 64.2% | -6.05% | 27.6% | 36.5% |
| COC(=O)C[CH2][Sn]([CH2]CC(=O)OC)([c]1ccccc1)[c]1ccccc1 | 7.95% | 30.7% | -6.7% | -15.7% | 14.4% | -25.4% |
| [C-]#[O+].[C-]#[O+].[Ni].c1ccc([PH+](CC[PH+](c2ccccc2)c2ccccc2)CC[PH+](c2ccccc2)c2ccccc2)cc1 | -23.4% | 0.4% | -22.4% | 3.75% | 7.6% | -10.2% |
| Cc1ccc(OP(Oc2ccc(C)cc2)Oc2ccc(C)cc2)cc1 | 32.8% | 10.7% | -6.35% | -31.6% | 29.4% | 31.5% |
| Cc1cc(N(CCCl)CCCl)ccc1C=Nc1ccccc1C(=O)O | 27.4% | 3.9% | 28.4% | 16.1% | 2.65% | 29.1% |
| CC1(CCl)COP(=O)(NN)OC1 (stereo not given) | 3.95% | -3.15% | -3.85% | -28.7% | 12% | 5.35% |

| Structure (SMILES) | growth inhibition [1] | growth inhibition [2] | growth inhibition [3] | growth inhibition [4] | growth inhibition [5] | growth inhibition [6] |
| --- | --- | --- | --- | --- | --- | --- |
| CCOC(=O)CC(=Nc1cc(C)on1)N(CC)CC | 0.95% | -19.2% | 6.3% | 9.95% | -9.75% | -17.1% |
| O=c1c2ccccc2sc2c1c(N(CCCl)CCCl)cc1ccccc12 | 39.2% | 5.5% | 20.1% | 17.5% | -5.85% | 18.8% |
| COC(=O)C1C(O)C(C)C(O)C(C)/C=C\C=C(C)C(=O)Nc2c(C)c(OC(C)=O)c3c(c2O)C(=O)C(C)=C2OCOC(=C23)C(C)=CC(C)(O)C(O)C(C)C1O (stereo not given) | 11.9% and -16.8% and 23.8% | -15.7% and -27.9% and -5.4% | 12.1% and -26.9% and 3.05% | -10.2% and -5.2% and 9.2% | 26.9% and -13.5% and 10% | 16.6% and -24.6% and 19.4% |
| NC(=O)CCCc1ccc([As]=O)cc1 (stereo not given) | -8.7% | -11.9% | -8.85% | -27.1% | -0.25% | 9.75% |
| CC(C)CC(=O)[O-].CC(C)CC(=O)[O-].N.N.N.N.[Co+3].[O-][Cl+3]([O-])([O-])O.[O-][Cl+3]([O-])([O-])[O-] | -23.6% | -6.2% | -42.2% | -20.9% | -16.2% | -14.8% |
| CCOc1ccc(Nc2nc(=O)[nH]c3ccccc23)cc1CN(CCCl)CCCl | 18.7% | 0.95% | 10.5% | -19.4% | 1.3% | 22.4% |
| [Co].[NH2-].[NH2-].[NH2-].[NH2-].[NH2-].[NH2-] | -5% and 8.1% | -15.3% and 9.05% | -5.4% and 6.25% | -19.8% and 10.1% | 2.3% and 23.4% | -2.9% and -5.85% |
| Nc1ccncc1 | 4.35% | -5.45% | 10% | 10.9% | -2.55% | 4.45% |
| CC1CCC2[S][Sn]3([NH]C2C1)[NH]C1CC(C)CCC1[S]3 (stereo not given) | 97% (active) | 96.5% (active) | 99.1% (active) | 95.8% (active) | 98.2% (active) | 96.5% (active) |
| COC(CN1CCOCCOCCOCC1)CN1CCOCCOCCOCC1 | -9.3% | -6.55% | -29.1% | 15.4% | 14.2% | -17.8% |
| CC(C)CCC(=O)OC1CCC2(C)C(=CCC3C4CCC(=O)C4(C)CCC32)C1 (stereo not given) | 3.35% | 12.1% | 5.35% | -18.7% | -1.9% | 13.2% |
| CCCCCCCNC(=O)CBr | 44% | 26.2% | 33.4% | 4.75% | 41.2% | 46.5% |
| Oc1cc(Br)c(O)c(Br)c1 | 10.3% | 42.8% | 29.9% | -11% | 36.4% | 41.8% |
| O=C(O)c1cc(Cc2ccc(O)c(C(=O)O)c2)ccc1O | -24.2% and -8.25% | 3.15% and -18.5% | -18.3% and 8.2% | -0.5% and -39.9% | -13.4% and 33.9% | -23.9% and -10.8% |
| CCN(CC)CCc1ccccn1 | -13.4% | -15.5% | -7% | -8.8% | -14.4% | 5.5% |
| CC1=C/C(=N\[Se]c2ccccc2)C(=O)C(C)=C1 | 43.7% | 27.4% | 24% | -9.05% | 47.4% | 36.3% |
| C=C1CC/C=C(/C)C(=O)C(OC(C)=O)C2C1CC2(C)C (stereo not given) | 78% (active) | 83.6% (active) | 81.2% (active) | 70.7% (active) | 86.2% (active) | 81.4% (active) |
